Compound activity from PubChem BioAssay.
Efflux pump mplx = inhibitors of Candida efflux pumps in yeast, primary screen, S. cerevisiae, Nile Red, multiplex; hit rate 0.44% among 330,000; inhibition, % at 10 µM; S. cerevisiae Candida pump triplex;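 active = plate passing quality check with inhibition over a set limit, or well fluorescence over plate mean plus 4 SD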;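 note: Nile Red retained in pooled yeast measured as flow cytometry median fluorescence; 0% = buffer negative control and 100% = Enniatin B positive control; higher means more Nile Red kept so more efflux inhibition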
MEP2-GFP yeast = modulators of MEP2-GFP levels in yeast, primary screen, S. cerevisiae, multiplex flow cytometry, MLPCN library | hit rate 0.51% among 330,000 | S. cerevisiae MEP2-GFP strain, 3 h; 100% = DMSO control level | GFP response vs DMSO, % at 10 µM | AID 2016, 2009;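 active = GFP response versus DMSO above a set limit, roughly screen mean plus 3 SD, cut at about 180% in these data; inconclusive = fewer than 70 cells counted for a yeast strain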;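 note: median GFP fluorescence of the barcode-gated MEP2-GFP cells per well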
RPL19A TOR yeast = RPL19A-GFP expression modulators in yeast, primary screen, cell-based, S. cerevisiae, multiplex flow cytometry, MLPCN | S. cerevisiae RPL19A-GFP strain, 3 h; stronger effect = lower value | percent response vs DMSO, % at 10 µM | hit rate 0.3% among 330,000;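 active = percent response vs DMSO below 50%; inconclusive = fewer than 70 events counted for the yeast strain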;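 note: median channel GFP fluorescence of the barcoded RPL19A-GFP strain; ratio of sample median GFP to plate DMSO average so 100% = DMSO; lower means less RPL19A-GFP as with rapamycin TOR inhibition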
AGP1 TOR yeast = modulators of AGP1-GFP expression in yeast TOR pathway, primary screen, cell-based, multiplex flow cytometry, S. cerevisiae, MLPCN library. hit rate 0.02% among 320,000. 3 h; GFP as percent of DMSO wells. AID 2066, 2009. GFP response vs DMSO, % at 10 µM;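 active = GFP response relative to DMSO above a set limit, near screen average plus 3 SD, cut at about 150% in these data; inconclusive = fewer than 70 cells counted for the yeast strain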;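 note: median GFP channel fluorescence of the gated AGP1 strain per well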
LAP4 TOR yeast = modulators of LAP4-GFP expression in yeast, primary screen, S. cerevisiae, multiplex flow cytometry, MLPCN library | GFP response vs DMSO, % at 10 µM | 3 h; median GFP as percent of DMSO wells | hit rate 0.34% among 320,000;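 active = GFP response vs DMSO above a set limit, about the screen mean plus 3 SD, cut at about 150% in these data; inconclusive = under 70 cell events counted for the yeast strain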
CIT2-GFP yeast = modulators of CIT2-GFP expression in yeast, primary screen, S. cerevisiae, GFP fusion, multiplex flow cytometry, MLPCN library; AID 2029, 2009; GFP response vs DMSO, % at 10 µM; hit rate 0.065% among 320,000; S. cerevisiae CIT2-GFP strain, 3 h; 100 means same as DMSO wells;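 active = GFP response relative to DMSO above a set limit, near the screen mean plus 3 SD, cut at about 150% in these data; inconclusive = Fewer than 70 cells measured for a yeast strain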;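 note: ratio of well median GFP fluorescence to mean of DMSO wells on the plate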
Active calls of the source: *; ? = inconclusive; nt = no result given; + = active, no number; [ ] = dose if it differs, or a comment. Most compounds without a hit are left out; they make up all but 1.3% or so of the library.

SMILES	Efflux pump mplx	MEP2-GFP yeast	RPL19A TOR yeast	AGP1 TOR yeast	LAP4 TOR yeast	CIT2-GFP yeast
Cc1cccc(Nc2nc(N)c([N+](=O)[O-])c(NCc3ccco3)n2)c1	-0.3	100.2	99.1	88.7	101.4	98.1
Cc1ccccc1OCc1nnc(SCCN2CCCC2)n1-c1ccccc1	0.2	103.4	30.2*[may fluoresce violet]	?	167.8*[may fluoresce violet]	?
CCc1noc(C)c1C(=O)N(C)CC(=O)Nc1cccc(OC)c1	-0.1	106.2	99.6	105.9	95.9	102.2
O=C(CCCc1ccccc1)N=C1SC2CS(=O)(=O)CC2N1c1ccccc1 (configuration not stated)	0.0	99.5	96.0	104.0	102.5	98.0
COCCCNC(=O)C1Cc2cc(S(=O)(=O)N3CCCC3)ccc2N1C(C)=O (configuration not stated)	-0.2	114.4	109.7	121.5	123.4	115.8
O=C(Nc1ccc2c(c1)OCO2)c1ccc([N+](=O)[O-])cc1[N+](=O)[O-]	-0.1	220.4*[may fluoresce violet]	65.2	22.7	98.7	?
C/C(Cl)=C/CN1C(=O)C2C3C=CC(C3)C2C1=O (configuration not stated)	0.0	247.1*[may fluoresce violet]	24.9*[may fluoresce violet]	?	110.2	?
COc1ccc(O)c(/C=N/NC(=O)CN2CCS(=O)(=O)CC2)c1	0.0	98.9	99.0	97.5	104.0	93.2
CCN(C(=O)COC(=O)CNS(=O)(=O)c1ccc(SC)c([N+](=O)[O-])c1)C1CCCCC1	-0.1	99.4	96.4	95.9	92.6	103.8
COc1ccc(/C=C(\NC(=O)c2ccco2)C(=O)NCc2ccco2)cc1	-0.2	106.3	102.2	102.1	94.2	100.4
O=C(Nc1ccccc1N1CCN(C(=O)c2ccc(Cl)cc2)CC1)c1ccc([N+](=O)[O-])o1	0.0	103.2	94.5	96.7	114.5	81.9
C=CCn1cc(C(=O)N2CCN(c3ccccc3)CC2)c(=O)c2cc(S(=O)(=O)N3CCCC3)ccc21	0.0	103.5	98.0	101.7	103.3	102.6
O=c1[nH]c2ccc(NS(=O)(=O)c3ccc([N+](=O)[O-])cc3)cc2[nH]1	-0.5	98.1	94.9	99.2	97.2	102.2
CCOC(=O)N1CCC(NC(=O)c2cc3c(-c4cccc(OC)c4)nn(C)c3s2)CC1	0.2	97.3	55.3	100.5	213.5*	89.8
CCC(=O)N1CCc2cc(S(=O)(=O)Nc3ccc4c(c3)OCCO4)ccc21	-0.1	100.0	96.1	102.1	96.1	96.3
Cc1cc(C)[n+]2[nH]c(N)c(N=Nc3ccccc3)c2n1	-0.1	92.3	91.7	98.2	127.9	96.1
CCOC(=O)c1cc(S(=O)(=O)N2CCN(C(=O)OCC)CC2)cn1C	-0.1	200.1*	94.8	26.7	85.8	95.0
COC(=O)c1sccc1S(=O)(=O)N1CCCC(N(C)CCc2ccccn2)C1 (configuration not stated)	0.1	81.7	97.6	93.7	80.7	93.1
CNC(=O)/C(C#N)=C/c1c(N2CCCCCC2)nc2ccccn2c1=O	0.2	215.6*	77.1	20.6	93.3	80.0
CNc1sc(C(=O)c2ccc(F)cc2)c(N)c1-c1nc2ccccc2s1	-0.2	96.6	96.1	42.4	153.0*[may fluoresce violet]	?
CCn1ncc(/C=N\NC(=O)c2ccc3c(c2)c(C)c(C)n3Cc2ccccc2)c1C	-0.1	?	?	?	?	?
Cc1nc(SCC(=O)N2CCc3ccccc32)n[nH]1	-0.1	365.5*[may fluoresce violet]	40.4*[may fluoresce violet]	?	93.0	?
CCC(C)Nc1nc(N)c([N+](=O)[O-])c(Nc2cc(OC)ccc2OC)n1 (configuration not stated)	0.1	265.3*[may fluoresce violet]	77.0	nt	nt	nt
CCOc1ccc2[nH]c(C)c(CN3CCCCCC3)c(=O)c2c1	0.2	105.8	99.9	95.6	88.4	95.3
Cc1ccc(NC(=O)c2sc3nc(C)cc(C)c3c2N)cc1	0.6	340.4*[may fluoresce violet]	36.2*[may fluoresce violet]	?	68.9	?
SMILES	Efflux pump mplx	MEP2-GFP yeast	RPL19A TOR yeast	AGP1 TOR yeast	LAP4 TOR yeast	CIT2-GFP yeast
O=C(NCc1ccco1)C1CCN(C(=O)c2ccc([N+](=O)[O-])cc2)CC1	-0.2	110.8	102.0	101.9	96.8	101.1
Nc1nc(-c2ccccc2)c(C(=O)Nc2ccccc2)s1	-0.1	?	15.7*[may fluoresce violet]	?	133.2	?
O=C(NCC(c1cccnc1)N1CCOCC1)Nc1ccccc1 (configuration not stated)	-0.3	189.4*[may fluoresce violet]	22.6*[may fluoresce violet]	?	78.3	?
O=C(NC1CCCCC1)C1(S(=O)(=O)c2ccc(Cl)cc2)CC1	-0.1	102.0	96.0	94.2	108.3	94.9
O=C(NN=Cc1ccccc1C(=O)O)c1ccc(NS(=O)(=O)c2cccs2)cc1	0.0	112.9	101.6	107.6	113.8	102.9
Cc1ccc2nc3nc(NCC4CCCO4)c(C(=O)NC4CCCCC4)cc3c(=O)n2c1 (configuration not stated)	0.0	107.6	112.4	91.2	105.5	105.6
Cc1nc2ccc(Br)cn2c1C(=O)N/N=C\c1ccccc1Cl	0.1	247.8*	86.2	126.4	134.5	123.6
Cc1cccn2c(=O)c(/C=C(\C#N)C(=O)NC3CCS(=O)(=O)C3)c(Oc3ccccc3Cl)nc12 (configuration not stated)	0.3	233.5*[may fluoresce violet]	50.7	?	67.1	?
O=C(CC1S/C(=N/N=C2CCCCCC2)NC1=O)Nc1ccccc1C(F)(F)F (configuration not stated)	-0.2	181.7*[may fluoresce violet]	46.0*[may fluoresce violet]	?	71.1	?
Cc1ccccc1CN(c1ccc(C(N)=O)cc1)S(C)(=O)=O	0.0	309.9*[may fluoresce violet]	16.7*[may fluoresce violet]	?	101.7	?
N#Cc1c(N)n(-c2cccc(C(=O)O)c2)c2nc3ccccc3nc12	-0.1	198.4*[may fluoresce violet]	61.0	18.7	83.0	?
Cc1cc(O)ccc1C1(c2ccc(O)cc2C)OC(=O)c2ccccc21	0.0	101.0	99.4	101.8	103.1	103.4
NC(=O)C(c1cccc(Cl)c1)c1ncc(C(F)(F)F)cc1Cl (configuration not stated)	0.1	239.1*[may fluoresce violet]	53.2	20.3	85.0	?
NCCSc1c(-c2ccc(F)cc2)[nH]c2ccccc12	-0.1	616.4*[may fluoresce violet]	73.8	24.5	100.9	?
CCOC(=O)C1CCCN(C(=O)c2ccc(-c3ccc([N+](=O)[O-])cc3)o2)C1 (configuration not stated)	0.4	79.0	95.7	83.7	168.6*	69.9
O=C(OCC(=O)N1N=C(c2ccc(Cl)cc2)CC1c1ccco1)c1cncc(Br)c1 (configuration not stated)	0.5	102.4	97.9	103.1	95.3	100.0
COc1ccc(Nc2nc(-c3sc(N)nc3C)cs2)cc1	0.1	212.8*[may fluoresce violet]	40.1*[may fluoresce violet]	?	?	?
Cc1cccc(NC(=O)c2cc3c(s2)-c2c(C)cccc2OC3)n1	0.1	221.9*[may fluoresce violet]	73.6	56.5	103.0	?
